Results from PubChem BioAssay (NCATS).
Where “and” joins values, the source holds several entries; their conditions need not be identical. Identical values can stand only once. Unmarked numbers belong to inactive results. Records with an inconclusive call do not appear. Where a structure was tested more than once in an assay, its records may differ in their call. Calls of active or inactive are those of the source. Calls come from the whole dose curve; as a rule, active = well fitted curve in the direction sought with a large enough effect; inconclusive = small, poorly fitted or top-dose-only effect, or another doubt; inactive = no such curve, though single readings can be large; an effect the other way counts as inactive or inconclusive.

Biological target: T1, Hexokinase-4 (Homo sapiens) + Glucokinase regulatory protein (Homo sapiens) (UniProt P35557+Q14397)
T1 sequence (P35557 whole entry, looked up): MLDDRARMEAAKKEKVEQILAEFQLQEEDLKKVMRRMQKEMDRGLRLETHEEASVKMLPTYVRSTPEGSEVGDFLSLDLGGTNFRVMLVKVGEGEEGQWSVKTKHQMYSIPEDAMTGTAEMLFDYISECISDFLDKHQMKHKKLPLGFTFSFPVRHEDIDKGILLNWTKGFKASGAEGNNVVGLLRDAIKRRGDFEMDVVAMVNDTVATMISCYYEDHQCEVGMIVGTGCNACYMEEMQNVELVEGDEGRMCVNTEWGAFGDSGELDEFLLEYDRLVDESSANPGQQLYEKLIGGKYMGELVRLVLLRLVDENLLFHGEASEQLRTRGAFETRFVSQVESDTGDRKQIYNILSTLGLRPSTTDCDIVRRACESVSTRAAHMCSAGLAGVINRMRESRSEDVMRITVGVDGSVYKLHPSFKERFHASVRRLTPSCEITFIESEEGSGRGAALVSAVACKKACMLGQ
T1 sequence (Q14397 whole entry, looked up): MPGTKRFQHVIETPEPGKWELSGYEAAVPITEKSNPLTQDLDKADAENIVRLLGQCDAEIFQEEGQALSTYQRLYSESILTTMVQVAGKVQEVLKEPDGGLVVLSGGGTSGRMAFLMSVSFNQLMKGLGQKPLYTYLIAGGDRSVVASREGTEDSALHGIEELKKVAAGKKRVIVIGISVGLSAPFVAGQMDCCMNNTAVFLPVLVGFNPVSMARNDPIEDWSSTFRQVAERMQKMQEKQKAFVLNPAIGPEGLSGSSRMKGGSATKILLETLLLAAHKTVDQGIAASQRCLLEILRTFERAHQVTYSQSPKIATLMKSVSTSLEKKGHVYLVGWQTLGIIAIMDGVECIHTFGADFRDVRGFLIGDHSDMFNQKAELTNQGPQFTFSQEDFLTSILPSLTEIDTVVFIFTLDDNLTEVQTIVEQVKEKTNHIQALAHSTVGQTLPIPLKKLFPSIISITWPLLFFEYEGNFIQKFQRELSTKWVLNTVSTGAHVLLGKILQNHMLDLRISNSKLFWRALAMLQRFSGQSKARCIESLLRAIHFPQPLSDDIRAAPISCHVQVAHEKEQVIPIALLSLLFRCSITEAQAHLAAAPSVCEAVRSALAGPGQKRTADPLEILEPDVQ
Experiment: qHTS assay for inhibitors of recombinant human GCK-GKRP interaction: ADP-Glo assay (AID 743206);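 note: plate controls were DMSO plus enzyme for no effect and no enzyme for full effect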
Details: ADP-Glo luminescence, 60 min, 0% = vehicle-only wells with enzyme present; series mostly up to 76.9 µM; activity, positive = activation: at the top concentration
In short: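 Pin-transferred compounds meet a 15 nM GST-GCK/15 nM FLAG-GKRP/2 uM S6P mix (dispense concentrations). ATP is then added to 0.4 mM final with 5 mM glucose, and the reaction runs 60 min at room temperature. ADP is quantified luminescently.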
For COC(=O)C1=C(C)NC(C)=C(C(=O)OC)C1c1ccccc1[N+](=O)[O-], the “activity, positive = activation” value was 3.53%. With C[C@]12C[C@H](O)[C@H]3[C@@H](CCC4=CC(=O)CC[C@@]43C)[C@@H]1CC[C@@H]2C(=O)CO the “activity, positive = activation” value was -2.03%. In the case of C[C@]12CC[C@@H]3c4ccc(O)cc4CC[C@H]3[C@@H]1CCC2=O, the “activity, positive = activation” value is reported as 3.15%. With NC(=O)c1ncn([C@@H]2O[C@H](CO)[C@@H](O)[C@H]2O)n1 the “activity, positive = activation” value was 4.4%. With CN(C)CCOC(C)(c1ccccc1)c1ccccn1 (stereo not given) the “activity, positive = activation” value was 1.77%. With CNC(=O)Oc1ccc2c(c1)[C@]1(C)CCN(C)[C@@H]1N2C the “activity, positive = activation” value was 4.05%. In the case of CC(CN1c2ccccc2Sc2ccccc21)N(C)C (stereo not given), the “activity, positive = activation” value is reported as 2.33%. For CC1=C(/C=C/C(C)=C/C=C/C(C)=C/C(=O)O)C(C)(C)CCC1, the “activity, positive = activation” value was 5.09%. In the case of COc1ccc(Cl)cc1C(=O)NCCc1ccc(S(=O)(=O)NC(=O)NC2CCCCC2)cc1, the “activity, positive = activation” value is reported as 3.36%.

Biological target: T1, Hexokinase-4 (Homo sapiens) + Glucokinase regulatory protein (Homo sapiens)
Experiment: qHTS assay for inhibitors of recombinant human GCK-GKRP interaction: HTRF assay (AID 743207);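 note: 0% = DMSO with GCK present and -100% = DMSO wells lacking GCK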
Details: recombinant GCK-GKRP HTRF binding, 60 min, with sorbitol-6-phosphate; series mostly up to 57.5 µM; activity change, negative = inhibition: at the top concentration
In short: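 HTRF binding of 5 nM GST-GCK and 5 nM FLAG-GKRP with 2 uM S6P in pH 7.1 Hepes buffer (MgCl2, KCl, DTT, Tween 20, BSA). Anti-FLAG XL665 and anti-GST donor added, 60 min at room temperature; 665/615 nm read, normalized to with- and without-GCK controls.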
For COC(=O)C1=C(C)NC(C)=C(C(=O)OC)C1c1ccccc1[N+](=O)[O-], the “activity change, negative = inhibition” value was 9.05%. With C[C@]12C[C@H](O)[C@H]3[C@@H](CCC4=CC(=O)CC[C@@]43C)[C@@H]1CC[C@@H]2C(=O)CO the “activity change, negative = inhibition” value was 10.3%. For NC(=O)c1ncn([C@@H]2O[C@H](CO)[C@@H](O)[C@H]2O)n1, the “activity change, negative = inhibition” value was -7.92%. For CN(C)CCOC(C)(c1ccccc1)c1ccccn1 (stereo not given), the “activity change, negative = inhibition” value was 9.26%. In the case of CNC(=O)Oc1ccc2c(c1)[C@]1(C)CCN(C)[C@@H]1N2C, the “activity change, negative = inhibition” value is reported as 9.61%. For CC(CN1c2ccccc2Sc2ccccc21)N(C)C (stereo not given), the “activity change, negative = inhibition” value was 1.23%. In the case of CC1=C(/C=C/C(C)=C/C=C/C(C)=C/C(=O)O)C(C)(C)CCC1, the “activity change, negative = inhibition” value is reported as -5.61%. With COc1ccc(Cl)cc1C(=O)NCCc1ccc(S(=O)(=O)NC(=O)NC2CCCCC2)cc1 the “activity change, negative = inhibition” value was -0.472%.

Test system: not listed separately
Experiment: qHTS Assay for Identifying Gametocytocidal Compounds (AID 743244); note: potency is the fitted concentration of half-maximal effect;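 for max response: % is set by controls: 0 for no effect and ±100 for the full control effect; actives lower the fluorescent signal which means gametocytes are killed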
Details: P. falciparum 3D7 stage III-V gametocytes, alamarBlue, 72 h; max response: hits give low values
In short: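 Fluorescence at Ex 525/Em 598 nm, recorded 24 h after alamarBlue addition, reports residual metabolic activity of 3D7 gametocytes (stages III–V) following 72 h compound exposure at 37 °C, 5% CO2.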
Compound COc1ccccc1O has a max response of -0.65%. NCCNCCNCCN showed a max response of -8.14%. With NC(=O)c1ncn([C@@H]2O[C@H](CO)[C@@H](O)[C@H]2O)n1 the max response was -2.06% and 29.2%. In the case of Cc1cc2nc3c(=O)[nH]c(=O)nc-3n(C[C@H](O)[C@H](O)[C@H](O)CO)c2cc1C, the max response is reported as 33.2% and 6.89%. O=S(=O)(O)NC1CCCCC1 showed a max response of -6.77%. In the case of [Cl][In]([Cl])[Cl], the max response is reported as -7.04% and -5.36%. In the case of CN(C)CCOC(C)(c1ccccc1)c1ccccn1 (stereo not given), the max response is reported as 7.8%. Compound CC12CCC(CC1)C(C)(C)O2 has a max response of 7.91%. CCCCC(CC)COC(=O)c1ccccc1O (stereo not given) gave a max response of 10.2%. For Oc1cccc(O)c1, the max response was -1.48%. Compound Nc1ccc(S(=O)(=O)Nc2nccs2)cc1 has a max response of 3.15%. Cc1c(O)cccc1C(=O)N[C@@H](CSc1ccccc1)[C@H](O)CN1C[C@H]2CCCC[C@H]2C[C@H]1C(=O)NC(C)(C)C gave a max response of 0.0084%. For CC1=C(/C=C/C(C)=C/C=C/C(C)=C/C(=O)O)C(C)(C)CCC1, the max response was 12.7% and 23.7%. In the case of NC(=O)N/N=C/c1ccc([N+](=O)[O-])o1, the Potency is reported as 35.5 µM (active) and the max response is reported as 4.19%. With COc1ccc(Cl)cc1C(=O)NCCc1ccc(S(=O)(=O)NC(=O)NC2CCCCC2)cc1 the max response was 54% and 5.04%. With CC(O)CN(CCN(CC(C)O)CC(C)O)CC(C)O (stereo not given) the max response was 3.97%. For CCCCCCCCCCCCOS(=O)(=O)O, the max response was 14.3%. With CCCCOC(=O)c1ccc(O)cc1 the max response was 0.124%. In the case of CCOC(=O)c1ccc(O)cc1, the max response is reported as 10.3%. CCCc1c(OCCCCc2nn[nH]n2)ccc(C(C)=O)c1O gave a max response of -10.5%. Work on Cc1cccc(Nc2cc(Cl)nc(SCC(=O)O)n2)c1C yielded a max response of -1.09%.

Test system: not listed separately
Experiment: qHTS assay for cell viability of HEK293 cells (AID 743288); note: % is set by controls: 0 for no effect and ±100 for the full control effect; nearly all actives have a fitted effect of over 50% in size
Details: ATP luminescence (CellTiter-Glo), 18 h, hits give low values
In short: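 Steps: plate 2,000 parental HEK293 cells per well; incubate ≥5 h, 37 C; add compounds in DMSO; incubate 18 h, 37 C; add CellTiter-Glo; wait 30 min at room temperature; read luminescence.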
In the case of C[C@]12C[C@H](O)[C@H]3[C@@H](CCC4=CC(=O)CC[C@@]43C)[C@@H]1CC[C@@H]2C(=O)CO, the max response is reported as -14.2% and 1.25%. In the case of NCCNCCNCCNCCN, the max response is reported as -15.2% and 3.69%. In the case of COc1ccccc1O, the max response is reported as 2.42% and 2.72% and -4.36%. For C[C@]12CC[C@@H]3c4ccc(O)cc4CC[C@H]3[C@@H]1CCC2=O, the max response was -13%. In the case of NCCNCCNCCN, the max response is reported as -5.67%. With O=C1O[C@H]([C@@H](O)CO)C(O)=C1O the max response was -2.8% and 5.16%. With NC(=O)c1ncn([C@@H]2O[C@H](CO)[C@@H](O)[C@H]2O)n1 the max response was -7.49%. Cc1cc2nc3c(=O)[nH]c(=O)nc-3n(C[C@H](O)[C@H](O)[C@H](O)CO)c2cc1C showed a max response of -6.02%. With O=S(=O)(O)NC1CCCCC1 the max response was -0.923%. For CC1(C)[C@@H]2CC[C@@]1(C)C(=O)C2, the max response was -3.96%. For [Cl][In]([Cl])[Cl], the max response was 7.88%. CN(C)CCOC(C)(c1ccccc1)c1ccccn1 (stereo not given) showed a max response of -4.19%. Work on CC12CCC(CC1)C(C)(C)O2 yielded a max response of 4.94%. With CCCCC(CC)COC(=O)c1ccccc1O (stereo not given) the max response was -7.63%. Compound Oc1cccc(O)c1 has a max response of 11.8%. Work on Nc1ccc(S(=O)(=O)Nc2nccs2)cc1 yielded a max response of -1.59%. In the case of CNC(=O)Oc1ccc2c(c1)[C@]1(C)CCN(C)[C@@H]1N2C, the max response is reported as -7.46%. For CC(CN1c2ccccc2Sc2ccccc21)N(C)C (stereo not given), the max response was -10.5%. O=C1NS(=O)(=O)c2ccccc21 showed a max response of 0.942%. With CC1=C(/C=C/C(C)=C/C=C/C(C)=C/C(=O)O)C(C)(C)CCC1 the max response was -2.27% and -2.67%. In the case of NC(=O)N/N=C/c1ccc([N+](=O)[O-])o1, the max response is reported as -5.04% and -17.6%. In the case of CC(O)COc1ccccc1 (stereo not given), the max response is reported as 1.97%. For COc1ccc(Cl)cc1C(=O)NCCc1ccc(S(=O)(=O)NC(=O)NC2CCCCC2)cc1, the max response was -4.82%. For CC(O)CN(CCN(CC(C)O)CC(C)O)CC(C)O (stereo not given), the max response was -9.37%. With CCCCCCCCCCCCOS(=O)(=O)O the max response was -2.66% [middle of 4 runs]. With CCCCOC(=O)c1ccc(O)cc1 the max response was -12.8% and -6.18%. Work on O=C1c2c(O)cccc2Cc2cccc(O)c21 yielded a max response of -1.66%. For CCOC(=O)c1ccc(O)cc1, the max response was -3.62%. Work on CCCc1c(OCCCCc2nn[nH]n2)ccc(C(C)=O)c1O yielded a max response of -7.07%. In the case of Cc1cccc(Nc2cc(Cl)nc(SCC(=O)O)n2)c1C, the max response is reported as -9.34%. Work on Cc1cc(CC(=O)O)n(C)c1C(=O)c1ccc(Cl)cc1 yielded a max response of 2.85%.
